The nature of assay [1]: Quantitative High-Throughput drug screen in 47 multiple myeloma cell lines against the NCATS MIPE library collection: KMS27_JCRB cell viability assay (AID 1918970). Note: nearly all actives have a fitted effect of over 30% in size. Note: potency is the fitted concentration of half-maximal effect. The procedure, abridged: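 Luminescent ATP read-out (CellTiter-Glo, 5 min at room temperature) after 48 h compound exposure of 500 KMS27_JCRB cells per well; DMSO wells define full viability and media-only wells zero.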

Assay [2] in a line: Quantitative High-Throughput drug screen in 47 multiple myeloma cell lines against the NCATS MIPE library collection: KMS12BM_JCRB cell viability assay (AID 1918971). Note: nearly all actives have a fitted effect of over 35% in size. Note: potency is the fitted concentration of half-maximal effect. The procedure, abridged:
(§1)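 qHTS of the MIPE 4.0 collection: 500 myeloma cells/well, 48 h drug exposure at 37C in 5% CO2, then CellTiter-Glo for 5 min at room temperature before luminescence reading.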

A short description of assay [3]: Quantitative High-Throughput drug screen in 47 multiple myeloma cell lines against the NCATS MIPE library collection: KMS12PE_JCRB cell viability assay (AID 1918972).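 For viability: 100% = DMSO only wells and 0% = wells with media alone.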 Note: nearly all actives have a fitted effect of over 30% in size. Note: potency is the fitted concentration of half-maximal effect. Summed up: (§2)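 Approved and investigational drugs from MIPE 4.0 were added by pin tool to 500 cells per well. After 48 hours at 37C, ATP-based CellTiter-Glo luminescence indicated remaining viability.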

A short description of assay [4]: Quantitative High-Throughput drug screen in 47 multiple myeloma cell lines against the NCATS MIPE library collection: KMS20_JCRB cell viability assay (AID 1918973). Note: nearly all actives have a fitted effect of over 45% in size. Note: potency is the fitted concentration of half-maximal effect. Summed up:
as §2

Assay [5] is described as follows: Quantitative High-Throughput drug screen in 47 multiple myeloma cell lines against the NCATS MIPE library collection: KMS26_JCRB cell viability assay (AID 1918975). Note: nearly all actives have a fitted effect of over 45% in size. Note: potency is the fitted concentration of half-maximal effect. Summed up:
as §1

A short description of assay [6]: Quantitative High-Throughput drug screen in 47 multiple myeloma cell lines against the NCATS MIPE library collection: MOLP8_DSMZ cell viability assay (AID 1918977). Note: nearly all actives have a fitted effect of over 45% in size. Note: potency is the fitted concentration of half-maximal effect. Summed up: (§3)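 MIPE 4.0 approved/investigational drugs; 500 cells/well; 48 h 37 °C humidified 5% CO2; CTG luminescence readout; DMSO = 100%, media = 0% viability.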
A short description of assay [7]: Quantitative High-Throughput drug screen in 47 multiple myeloma cell lines against the NCATS MIPE library collection: NCIH929_DSMZ cell viability assay (AID 1918978). Note: nearly all actives have a fitted effect of over 35% in size. Note: potency is the fitted concentration of half-maximal effect. The procedure, abridged: as §3
Assay [8] is described as follows: Quantitative High-Throughput drug screen in 47 multiple myeloma cell lines against the NCATS MIPE library collection: MM1S_ATCC cell viability assay (AID 1918980). Note: nearly all actives have a fitted effect of over 45% in size. Note: potency is the fitted concentration of half-maximal effect. The procedure, abridged:
as §3

Assay [9] can be described thus: Quantitative High-Throughput drug screen in 47 multiple myeloma cell lines against the NCATS MIPE library collection: MM1R_ATCC cell viability assay (AID 1918981). Note: nearly all actives have a fitted effect of over 35% in size. Note: potency is the fitted concentration of half-maximal effect. Summed up:
as §3

The nature of assay [10]: Quantitative High-Throughput drug screen in 47 multiple myeloma cell lines against the NCATS MIPE library collection: KMS28PE_JCRB cell viability assay (AID 1918983). Note: nearly all actives have a fitted effect of over 35% in size. Note: potency is the fitted concentration of half-maximal effect. The procedure, abridged: as §3
The nature of assay [11]: Quantitative High-Throughput drug screen in 47 multiple myeloma cell lines against the NCATS MIPE library collection: L363_DSMZ cell viability assay (AID 1918984). Note: nearly all actives have a fitted effect of over 40% in size. Note: potency is the fitted concentration of half-maximal effect. The procedure, abridged: as §3
A short description of assay [12]: Quantitative High-Throughput drug screen in 47 multiple myeloma cell lines against the NCATS MIPE library collection: KMS34_JCRB cell viability assay (AID 1918985). Note: nearly all actives have a fitted effect of over 40% in size. Note: potency is the fitted concentration of half-maximal effect. The procedure, abridged:
as §3

Assay [13] in a line: Quantitative High-Throughput drug screen in 47 multiple myeloma cell lines against the NCATS MIPE library collection: OCIMY7_PLB cell viability assay (AID 1918987). Note: nearly all actives have a fitted effect of over 65% in size. Note: potency is the fitted concentration of half-maximal effect. Summed up:
as §3

A short description of assay [14]: Quantitative High-Throughput drug screen in 47 multiple myeloma cell lines against the NCATS MIPE library collection: OCIMY5_PLB cell viability assay (AID 1918988). Note: nearly all actives have a fitted effect of over 65% in size. Note: potency is the fitted concentration of half-maximal effect. The procedure, abridged:
as §3

Assay [15] can be described thus: Quantitative High-Throughput drug screen in 47 multiple myeloma cell lines against the NCATS MIPE library collection: OPM1_PLB cell viability assay (AID 1918989). Note: nearly all actives have a fitted effect of over 40% in size. Note: potency is the fitted concentration of half-maximal effect. Summed up:
as §3

Assay [16] is described as follows: Quantitative High-Throughput drug screen in 47 multiple myeloma cell lines against the NCATS MIPE library collection: KMS21BM_JCRB cell viability assay (AID 1918974). Particulars: ATP luminescence, 48 h; viability: at 45.8 µM (top of the series) unless noted. Summed up:
as §2

The nature of assay [17]: Quantitative High-Throughput drug screen in 47 multiple myeloma cell lines against the NCATS MIPE library collection: MMM1_PLB cell viability assay (AID 1918976). Summed up:
as §3

Assay [18] in a line: Quantitative High-Throughput drug screen in 47 multiple myeloma cell lines against the NCATS MIPE library collection: OCIMY1_PLB cell viability assay (AID 1918979).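 For viability: 100% = DMSO-only wells and 0% = cell-free media-only wells.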 Note: nearly all actives have a fitted effect of over 35% in size. Note: potency is the fitted concentration of half-maximal effect. Summed up: as §3
The nature of assay [19]: Quantitative High-Throughput drug screen in 47 multiple myeloma cell lines against the NCATS MIPE library collection: SKMM1_PLB cell viability assay (AID 1919863). Note: nearly all actives have a fitted effect of over 35% in size. Note: potency is the fitted concentration of half-maximal effect. The conditions noted are these: SKMM1 myeloma viability, CellTiter-Glo ATP, 48 h; viability: active compounds read low. The procedure, abridged: as §3
The nature of assay [20]: Quantitative High-Throughput drug screen in 47 multiple myeloma cell lines against the NCATS MIPE library collection: LP1_DSMZ cell viability assay (AID 1918982). Note: nearly all actives have a fitted effect of over 35% in size. Note: potency is the fitted concentration of half-maximal effect. The procedure, abridged: as §3

A word on the viability: it is a read-out of living cells in per cent, often relative to untreated cells.

Structures are written as SMILES. Inconclusive results are not listed. Values without a mark were called inactive. Active and inactive are the calls of the source. Calls come from the whole dose curve; as a rule, active = well fitted curve in the direction sought with a large enough effect; inconclusive = small, poorly fitted or top-dose-only effect, or another doubt; inactive = no such curve, though single readings can be large; an effect the other way counts as inactive or inconclusive. Non-standard residues stand in square brackets, D forms with d. Residues, ends and D or L forms follow the SMILES beside them. *: point of attachment. Sta = CC(C)C[C@H](N)[C@@H](O)CC(=O)O; Isovaleryl = CC(C)CC(=O)*

In the case of `Nc1nc(N)c(N=O)c(OCC2CCCCC2)n1`, the Potency in [1] was 6.62 µM (active); in assay [2], 13.2 µM (active); in [3], 4.69 µM (active); in [4] it was 4.69 µM (active); in assay [5], 13.2 µM (active); in assay [6] it was 5.26 µM (active). The Potency was 5.26 µM (active) in [7]; 13.2 µM (active) in assay [8]; 14.8 µM (active) in assay [9]; 14.8 µM (active) in assay [10]; 2.64 µM (active) in assay [11]; 11.8 µM (active) in assay [12]. The Potency in assay [13] was 1.48 µM (active); in [14], 13.2 µM (active); in assay [15], 7.43 µM (active).
Turning to `O=c1cc(N2CCOCC2)oc2c(-c3ccccc3)cccc12`, the Potency entry in assay [1], in [3], in assay [16] and in [11] was “inactive” in each case. Besides, the Potency in assay [2] is 14.8 µM (active); in assay [5], 7.43 µM (active); in [17], 18.7 µM (active); in assay [6], 7.43 µM (active); in assay [18] it was 11.8 µM (active); in assay [8], 14.8 µM (active). In addition, the Potency was 7.43 µM (active) in assay [9]; 10.5 µM (active) in assay [10]; 11.8 µM (active) in assay [12]; 13.2 µM (active) in assay [14]; 10.5 µM (active) in assay [15]; 14.8 µM (active) in assay [19].
Take `Cc1cc(=O)oc2cc(O)ccc12`: the Potency entry in assay [1], in [2], in assay [3], in assay [4], in [5] and in [6] was “inactive” in each case. The Potency entry in [7], in assay [18], in [10], in assay [11], in [14] and in [15] was “inactive” each time. In addition, the Potency in assay [17] was 0.296 µM (active); in [9], 6.62 µM (active). Further, in assay [19], the viability was 114%.
Take `COCCCOc1ccnc(CS(=O)c2nc3ccccc3[nH]2)c1C` (stereo not drawn): the Potency result in [1], in assay [2], in assay [3], in assay [5], in [7] and in [18] was “inactive” each time. Besides, the Potency result in assay [9], in assay [10], in assay [11], in assay [12] and in [15] was “inactive” throughout.
On to `Cc1cc(C2CCCCC2)n(O)c(=O)c1`, for which the Potency in [1] is 5.26 µM (active); in assay [2], 8.33 µM (active); in [3] it was 11.8 µM (active); in assay [4], 11.8 µM (active); in assay [5], 10.5 µM (active); in assay [17], 14.8 µM (active). Besides, the Potency is 4.18 µM (active) in assay [6]; 7.43 µM (active) in assay [7]; 0.935 µM (active) in assay [8]; 1.48 µM (active) in [9]; 14.8 µM (active) in assay [20]; 7.43 µM (active) in [11]. For the same compound, the Potency in assay [12] is 5.26 µM (active); in [13], 7.43 µM (active); in assay [14], 2.09 µM (active); in [15], 9.35 µM (active); in [19], 9.35 µM (active).
With `COC(=O)N[C@H](C(=O)N[C@@H](Cc1ccccc1)[C@@H](O)CN(Cc1ccc(-c2ccccn2)cc1)NC(=O)[C@@H](NC(=O)OC)C(C)(C)C)C(C)(C)C`, the Potency result in assay [1], in [3], in assay [7], in assay [18], in assay [8] and in assay [11] was “inactive” in each case. The Potency result in assay [15] is “inactive”. The Potency is 20.9 µM (active) in assay [2], 6.62 µM (active) in assay [17] and 20.9 µM (active) in assay [12].
For `COC(=O)C1=C(C)NC(C)=C(C(=O)OC(C)C)C1c1cccc2nonc12` (stereo not drawn), the Potency result in assay [1], in assay [3], in assay [5], in [9], in assay [20] and in assay [14] was “inactive” throughout. Further, the Potency in assay [2] was 18.7 µM (active); in assay [4], 20.9 µM (active); in [17], 5.9 µM (active); in [8], 2.35 µM (active); in assay [10], 18.7 µM (active); in assay [13], 6.62 µM (active). Also, the Potency in [15] is 26.4 µM (active).
For `COc1c(O)cc2c(c1O)[C@@H]1O[C@H](CO)[C@@H](O)[C@H](O)[C@H]1OC2=O`, the Potency entry in [1], in assay [3], in assay [4], in [5], in assay [7] and in [18] was “inactive” throughout. For the same compound, the Potency entry in assay [8], in assay [9], in assay [20], in [10], in assay [11] and in [13] was “inactive” in each case. The Potency result in [14] and in assay [15] was “inactive” in each case. The Potency in assay [2] was 4.18 µM (active); in [17] it was 2.35 µM (active).
With `COc1ccc(C2(C#N)CCC(C(=O)O)CC2)cc1OC1CCCC1` (stereo not drawn), the Potency entry in assay [1], in assay [2], in assay [3], in assay [5], in assay [18] and in [9] was “inactive” each time. The Potency result in assay [20], in [10] and in [12] was “inactive” in each case. Also, the Potency was 26.4 µM (active) in assay [8] and 7.43 µM (active) in assay [15].
In the case of `C[C@H](Cn1cnc2c(N)ncnc21)OCP(=O)(O)O`, the Potency result in assay [1], in assay [2], in [3], in [4], in assay [5] and in [6] was “inactive” in each case. The Potency entry in [7], in assay [9], in assay [11], in assay [12], in assay [14] and in assay [15] was “inactive” in each case.
For the compound `Cc1cccc(C#Cc2ccccc2)n1`, the Potency entry in assay [1], in assay [3], in [18], in assay [20] and in assay [10] was “inactive” in each case. Besides, the Potency in assay [2] is 18.7 µM (active); in assay [7], 20.9 µM (active); in assay [15], 8.33 µM (active). Also, the viability in assay [19] is 120%.
On to `O=c1ccc2ccc(O)c(O)c2o1`, for which the Potency in assay [1] was 18.7 µM (active); in assay [2], 18.7 µM (active); in [4], 16.6 µM (active); in [17], 7.43 µM (active); in assay [8] it was 4.18 µM (active); in assay [13] it was 8.33 µM (active). Besides, the Potency in assay [15] is 18.7 µM (active). For the same compound, the Potency entry in [10] is “inactive”.
Take `CC(C)CC(=O)N[C@H](C(=O)N[C@H](C(=O)N[C@@H](CC(C)C)[C@@H](O)CC(=O)N[C@@H](C)C(=O)N[C@@H](CC(C)C)[C@@H](O)CC(=O)O)C(C)C)C(C)C` (Isovaleryl-VV[Sta]A[Sta]-OH): the Potency result in [1], in assay [3], in assay [4], in [5], in [6] and in assay [9] was “inactive” throughout. Besides, the Potency result in [20], in assay [10], in assay [11], in assay [13] and in [15] was “inactive” throughout.
As to `Clc1ccc2c(N3CCN(CCCN4CCN(c5ccnc6cc(Cl)ccc56)CC4)CC3)ccnc2c1`, the Potency result in [1], in assay [2], in assay [4], in [7], in [9] and in [10] was “inactive” in each case. Further, the Potency result in assay [11] and in assay [12] was “inactive” throughout. In addition, in assay [19], the viability was 129%.
